In PubChem BioAssay (NCI) one finds growth data, which are given here for eight molecules.

Some test systems named below: HCT-15 colon; HT29 colon; SNB-75 CNS; U251 CNS; PC-3 prostate; SK-MEL-5 melanoma; UACC-62 melanoma; LOX IMVI melanoma; SK-MEL-28 melanoma; SK-MEL-2 melanoma; EKVX NSCLC; SN12C renal; UO-31 renal; TK-10 renal; ACHN renal; CAKI-1 renal; A498 renal; CCRF-CEM leukemia; MOLT-4 leukemia; SNB-19 CNS.
Holding throughout (assay): NCI-60 one-dose screen, 48 h (100 = growth as untreated, 0 = no growth, -100 = all killed)
Details in all cases: 10 µM unless noted

About 83,000 compounds went through this panel and 20% of them were active in at least one assay; those are over-represented in the sample as a whole.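 48-hour exposure, single concentration, 96-well plates; percent growth endpoint where 0 means no net growth. Active: below 10.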 Values without a mark were called inactive. The source made the active and inactive calls.

For `O=C(CNC1C2CC3CC(C2)CC1C3)Sc1nnc2sc3ccccc3n12` (stereo not drawn), the growth in the assay with HCT-15 colon was 105%; in the assay with HT29 colon, 106%; in the assay on SNB-75 CNS, 76.5%; in the assay with U251 CNS it was 104%; in the assay with PC-3 prostate, 77.4%; with SK-MEL-5 melanoma, 93.9%. Moreover, the growth was 88.2% with UACC-62 melanoma; 94.5% in the assay on LOX IMVI melanoma; 112% with SK-MEL-28 melanoma; 108% in the assay with SK-MEL-2 melanoma; 93% in the assay on EKVX NSCLC; 101% in the assay with SN12C renal. The growth is 78.3% in the assay with UO-31 renal; 127% in the assay with TK-10 renal; 100% in the assay on ACHN renal; 76.4% with CAKI-1 renal; 107% with A498 renal; 86.1% with CCRF-CEM leukemia.
In the case of `O=C1C=CC(=O)N1c1ccc(Cc2ccc(N3C(=O)C=CC3=O)cc2)cc1`, the growth with HCT-15 colon is 91.1%; in the assay on HT29 colon, 133%; in the assay on SNB-75 CNS it was 164%; in the assay on U251 CNS it was 96.8%; in the assay on PC-3 prostate it was 91.2%; with SK-MEL-5 melanoma it was 96.3%. Further, the growth in the assay with UACC-62 melanoma was 83.7%; with LOX IMVI melanoma, 96.1%; in the assay on SK-MEL-28 melanoma, 120%; with SK-MEL-2 melanoma it was 112%; in the assay with EKVX NSCLC, 109%; with SN12C renal, 96.1%. Further, the growth with UO-31 renal is 81.9%; with TK-10 renal it was 92.4%; in the assay on ACHN renal, 94.1%; in the assay with CAKI-1 renal, 65.7%; with A498 renal it was 91.2%; with CCRF-CEM leukemia, 89.5%. In addition, the growth in the assay with MOLT-4 leukemia was 21.8%.
Turning to `CN1CCN(Cc2ccc(NC(=O)c3[nH]ncc3Nc3ncnc4[nH]ccc34)cc2)CC1`, the growth in the assay on HCT-15 colon was 15.6%; with HT29 colon, 1.32% (active); in the assay with SNB-75 CNS, -39.1% (active); with U251 CNS, 7.23% (active); in the assay on PC-3 prostate it was 5.02% (active); in the assay with SK-MEL-5 melanoma it was -25.4% (active). Further, the growth with UACC-62 melanoma is 6.54% (active); with LOX IMVI melanoma it was -67% (active); with SK-MEL-28 melanoma, 2.8% (active); in the assay on SK-MEL-2 melanoma, -12.3% (active); in the assay on EKVX NSCLC, 13%; with SN12C renal, 13.3%. Further, the growth in the assay on UO-31 renal was 3.55% (active); in the assay on TK-10 renal, -61.8% (active); in the assay on ACHN renal it was 5.97% (active); with CAKI-1 renal, -1.63% (active); in the assay on A498 renal, -59% (active); with CCRF-CEM leukemia, 4.71% (active). The growth with MOLT-4 leukemia was -20.9% (active).
Regarding `Cc1ccc(N)cc1F`, the growth was 91.7% in the assay on HCT-15 colon; 110% in the assay with HT29 colon; 101% in the assay with SNB-75 CNS; 95.8% in the assay on U251 CNS; 108% in the assay on PC-3 prostate; 104% in the assay with SK-MEL-5 melanoma. For the same molecule, the growth was 96% in the assay with UACC-62 melanoma; 87.8% in the assay on LOX IMVI melanoma; 117% in the assay on SK-MEL-28 melanoma; 97.1% with SK-MEL-2 melanoma; 98% in the assay on EKVX NSCLC; 96% with SN12C renal. Also, the growth in the assay on UO-31 renal is 92.6%; in the assay with TK-10 renal, 123%; in the assay with ACHN renal, 99.8%; with CAKI-1 renal, 74.5%; in the assay with A498 renal it was 98.2%; with CCRF-CEM leukemia, 102%. For the same molecule, the growth in the assay on MOLT-4 leukemia is 92.3%.
In the case of `CCC(=O)OCc1cccc(OC)c1`, the growth with HCT-15 colon is 92.2%; in the assay with HT29 colon it was 90%; in the assay with SNB-75 CNS, 59.7%; with U251 CNS it was 93.2%; in the assay with PC-3 prostate it was 86.5%; in the assay on SK-MEL-5 melanoma it was 104%. In addition, the growth in the assay on UACC-62 melanoma was 95.8%; in the assay on LOX IMVI melanoma, 92.1%; in the assay on SK-MEL-28 melanoma it was 107%; in the assay on SK-MEL-2 melanoma, 111%; in the assay on EKVX NSCLC, 91.3%; in the assay with SN12C renal, 99%. Moreover, the growth was 92.9% with UO-31 renal; 119% in the assay on TK-10 renal; 93% with ACHN renal; 73.6% in the assay on CAKI-1 renal; 102% in the assay on A498 renal; 73.3% with CCRF-CEM leukemia. Also, the growth in the assay on MOLT-4 leukemia is 87.9%.
For `CC(=O)Nc1ccc2c(c1)c(NC(C)=O)nn2C(=O)Nc1ccc(Cc2ccccc2)cc1`, the growth in the assay with HCT-15 colon was 78.8%; in the assay on HT29 colon, 89.1%; with SNB-75 CNS, 106%; with U251 CNS, 69.5%; in the assay on PC-3 prostate, 63.5%; in the assay with SK-MEL-5 melanoma, 109%. Moreover, the growth in the assay with UACC-62 melanoma is 20%; in the assay on LOX IMVI melanoma, 53.6%; in the assay with SK-MEL-28 melanoma, 141%; with SK-MEL-2 melanoma, 12.9%; with EKVX NSCLC, 71.3%; in the assay on SN12C renal, 82.9%. The growth was 68.2% in the assay with UO-31 renal; 85% in the assay on TK-10 renal; 65.8% with ACHN renal; 49.2% in the assay with CAKI-1 renal; 90.6% with A498 renal; 89.8% with CCRF-CEM leukemia. In addition, the growth with MOLT-4 leukemia is 93.6%.
Consider `Cn1c2ccccc2c2c3[nH]c(=O)[nH]c(=O)c3c3c4ccccc4n(C)c3c21`, for which the growth with HCT-15 colon is 24.2%; in the assay on HT29 colon it was 14.4%; in the assay on SNB-75 CNS, -38.4% (active); in the assay on U251 CNS, 21.9%; in the assay with PC-3 prostate, 41.1%; in the assay with SK-MEL-5 melanoma, 29.3%. The growth in the assay with UACC-62 melanoma is 43%; with LOX IMVI melanoma, 22.5%; in the assay with SK-MEL-28 melanoma, 27.2%; in the assay with SK-MEL-2 melanoma, 67%; in the assay on EKVX NSCLC, 29%; with SN12C renal, 33.7%. Moreover, the growth in the assay on UO-31 renal was 11.8%; in the assay on TK-10 renal, 36.4%; in the assay on ACHN renal, 7.31% (active); in the assay with CAKI-1 renal, 41.5%; in the assay on A498 renal, -4.05% (active); in the assay on CCRF-CEM leukemia it was 52.9%. Further, the growth in the assay with MOLT-4 leukemia was 49.4%.
Regarding `COc1ccc(/C=C2\N=C3SC=C(N)N3C2=O)cc1`, the growth with HCT-15 colon was 20.7%; with HT29 colon, 9.12% (active); in the assay with SNB-75 CNS, 25.2%; in the assay on SNB-19 CNS it was 53.8%; with PC-3 prostate, 20.6%; in the assay on SK-MEL-5 melanoma it was 4.65% (active). Moreover, the growth with UACC-62 melanoma was 23%; in the assay on LOX IMVI melanoma, -47.5% (active); in the assay with SK-MEL-28 melanoma it was 43.7%; with SN12C renal it was 20.4%; in the assay with TK-10 renal it was 19.5%; in the assay with ACHN renal, 33%. In addition, the growth in the assay with CAKI-1 renal was -33% (active); in the assay on A498 renal, 5.67% (active); in the assay with CCRF-CEM leukemia, -40.2% (active); in the assay on MOLT-4 leukemia it was -15.9% (active).
